“And” between values parts separate entries of the source, which are not always exact repeats. Equal entries are not always repeated. Values without a mark were called inactive. Inconclusive results are not listed. The list shows a part of the results. Entries that show only a call come without a potency. The source made the active and inactive calls. Unless noted, calls follow the shape of the dose curve; as a rule, active = well fitted curve in the direction sought with a large enough effect; inconclusive = small, poorly fitted or top-dose-only effect, or another doubt; inactive = no such curve, though single readings can be large; an effect the other way counts as inactive or inconclusive.
Tests used:
[1] = target: Peroxisome proliferator-activated receptor delta (Homo sapiens) (UniProt Q03181); assay: qHTS assay for small molecule antagonists of peroxisome proliferator-activated receptor delta signaling (AID 588535; active = well fitted inhibition curve with a large enough effect in the signal ratio, with a control signal flat, not every such curve was filed as active; the % refers to the signal ratio)
Summary of the method: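 Fluorescence from CCF4-loaded GeneBLAzer PPAR-delta-UAS-bla HEK293T cells (2 hrs RT loading) quantified reporter inhibition after an 18 hr, 37 C compound exposure across a titration.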

[2] = target: Androgen receptor (Homo sapiens) (UniProt P10275); assay: qHTS assay for small molecule agonists of androgen receptor signaling (AID 588515; active = well fitted curve in the direction sought with a large enough effect in the signal ratio, with a control signal flat; the % refers to the signal ratio); settings: AR-UAS-bla HEK293, beta-lactamase ratio, agonist 16 h; stronger effect = higher value
Summary of the method: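 Stimulation of an AR-responsive β-lactamase reporter in GripTite HEK293 cells was measured after 16 h compound exposure at 37 °C, via CCF4 fluorescence after 2 h RT. EC50 from Hill fits, normalized to R1881 at 30 nM.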

[3] = target: Androgen receptor (Homo sapiens) (UniProt P10275); assay: qHTS assay for small molecule antagonists of androgen receptor signaling (AID 588516; active = well fitted curve in the direction sought with a large enough effect in the signal ratio, with a control signal flat, not every such curve was filed as active; the % refers to the signal ratio)
Summary of the method: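 AR-UAS-bla-GripTite HEK 293 cells (2000/well, 5 h at 37 C) received compound titrations, then R1881 at 10 nM final; after 16 h at 37 C, CCF4 dye 2 h RT, beta-lactamase fluorescence read; IC50 from Hill fits.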

[4] = target: Estrogen receptor (Homo sapiens) (UniProt P03372); assay: qHTS assay for small molecule antagonists of estrogen receptor alpha signaling (AID 588513; active = well fitted curve in the direction sought with a large enough effect in the signal ratio, with a control signal flat, not every such curve was filed as active; the % refers to the signal ratio)
Summary of the method: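 ER-alpha-UAS-bla GripTite HEK 293 cells in medium with 2% charcoal/dextran-treated FBS were preincubated 4 h at 37 C, dosed with compound (1:2 titration), stimulated with 0.5nM 17-beta-estradiol for 18 h, then read by CCF4 beta-lactamase fluorescence.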

[5] = qHTS assay to identify small molecules that stimulate interleukin-8 (IL-8) secretion (AID 651758; active = well fitted activation curve with a large enough effect in the signal ratio; the % refers to the signal ratio; also: potency is read from the fitted curve at half-maximal effect)
Summary of the method: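 Compounds are added to THP-1 cells (2000 per well) and left 16 hrs at 37 C. A labeled anti-IL-8 antibody pair is then added, and IL-8 secretion is measured by time-resolved FRET after 1-3 hrs at room temperature.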

[6] = target: Cytochrome P450 3A4 (Homo sapiens) (UniProt P08684); assay: qHTS Assay for Activators of Cytochrome P450 3A4 (AID 885); also: nearly all actives have a fitted effect of over 65% in size
Summary of the method: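 CYP3A4 activity: Luciferin-PPXE O-dealkylation, 25uM substrate, 200mM KPO4, RT throughout. Read-out is luciferase luminescence; higher values reflect activation.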

[7] = target: Endonuclease 4 (Escherichia coli (strain K12)) (UniProt P0A6C1); assay: Counterscreen for APE1 Inhibitors: qHTS Assay for Inhibitors of Endonuclease IV (AID 2565)
Summary of the method: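 Conditions: 2 nM enzyme, 50 nM TAMRA/BHQ-2 substrate, pH 7.5 Tris buffer with 2 mM MgCl2, RT. Compound preincubation 15 min; readout three fluorescence reads 60 s apart, third-minus-first.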

[8] = target: DNA repair nuclease/redox regulator APEX1 (Homo sapiens) (UniProt P27695); assay: qHTS FP-Based Assay for Inhibitors of the Human Apurinic/apyrimidinic Endonuclease 1 (APE1) (AID 2573)
[9] = qHTS profiling for inhibitors of Plasmodium falciparum proliferation (AID 504749); also: nearly all actives have a fitted effect of over 60% in size; settings: P. falciparum in erythrocytes, SYBR Green DNA, 72 h, at 28.7 µM (top of the series)
Summary of the method: (§1)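 Each compound contacts P. falciparum-infected red blood cells for 72 h at 37 C; lysis buffer (Tris, EDTA, saponin, Triton X, SYBR Green I) is added and fluorescence measured next morning; values normalized to controls.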

AS120 = assay: as above; settings: P. falciparum in erythrocytes, SYBR Green DNA, 72 h; series mostly up to 28.7 µM
Summary of the method: as §1

CP203 = assay: as above; settings: P. falciparum in erythrocytes, SYBR Green DNA, 72 h; series mostly up to 28.7 µM
Summary of the method: as §1

DFO2036 = assay: as above; settings: P. falciparum in erythrocytes, SYBR Green DNA, 72 h; series mostly up to 28.7 µM
Summary of the method: as §1

W2 = assay: as above; settings: P. falciparum in erythrocytes, SYBR Green DNA, 72 h; series mostly up to 28.7 µM
Summary of the method: as §1

Estrogen receptor (Homo sapiens), sequence (P03372 whole entry, looked up): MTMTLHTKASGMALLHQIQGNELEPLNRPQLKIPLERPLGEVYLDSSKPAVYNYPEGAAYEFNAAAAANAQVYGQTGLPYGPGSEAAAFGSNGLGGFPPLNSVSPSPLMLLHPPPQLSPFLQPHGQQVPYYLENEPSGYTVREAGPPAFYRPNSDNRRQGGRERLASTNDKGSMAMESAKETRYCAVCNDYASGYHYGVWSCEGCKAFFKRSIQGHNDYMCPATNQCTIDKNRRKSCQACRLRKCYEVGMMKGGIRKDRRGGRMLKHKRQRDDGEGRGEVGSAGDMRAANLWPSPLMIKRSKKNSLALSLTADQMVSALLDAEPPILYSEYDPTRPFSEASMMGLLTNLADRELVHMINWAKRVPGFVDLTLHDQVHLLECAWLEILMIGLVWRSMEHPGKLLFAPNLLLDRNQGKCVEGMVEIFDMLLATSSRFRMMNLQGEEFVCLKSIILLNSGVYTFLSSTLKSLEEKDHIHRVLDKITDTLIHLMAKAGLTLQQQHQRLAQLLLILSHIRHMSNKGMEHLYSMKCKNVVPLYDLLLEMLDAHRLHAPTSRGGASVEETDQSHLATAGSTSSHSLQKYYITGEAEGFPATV
Cytochrome P450 3A4 (Homo sapiens), sequence (P08684 whole entry, looked up): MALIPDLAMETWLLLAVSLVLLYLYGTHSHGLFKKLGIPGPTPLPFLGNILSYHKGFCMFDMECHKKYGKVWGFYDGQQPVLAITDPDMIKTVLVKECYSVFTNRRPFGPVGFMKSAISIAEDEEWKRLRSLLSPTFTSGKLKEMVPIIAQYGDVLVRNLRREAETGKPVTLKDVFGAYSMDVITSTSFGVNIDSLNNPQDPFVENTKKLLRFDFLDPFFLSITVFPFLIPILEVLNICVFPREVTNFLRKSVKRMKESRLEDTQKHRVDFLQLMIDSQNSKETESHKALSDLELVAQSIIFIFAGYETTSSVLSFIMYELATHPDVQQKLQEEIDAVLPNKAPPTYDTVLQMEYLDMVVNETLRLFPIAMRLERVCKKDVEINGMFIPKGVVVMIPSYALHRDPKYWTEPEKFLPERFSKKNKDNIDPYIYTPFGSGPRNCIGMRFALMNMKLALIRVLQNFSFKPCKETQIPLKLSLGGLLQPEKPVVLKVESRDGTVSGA
Androgen receptor (Homo sapiens), sequence (P10275 whole entry, looked up): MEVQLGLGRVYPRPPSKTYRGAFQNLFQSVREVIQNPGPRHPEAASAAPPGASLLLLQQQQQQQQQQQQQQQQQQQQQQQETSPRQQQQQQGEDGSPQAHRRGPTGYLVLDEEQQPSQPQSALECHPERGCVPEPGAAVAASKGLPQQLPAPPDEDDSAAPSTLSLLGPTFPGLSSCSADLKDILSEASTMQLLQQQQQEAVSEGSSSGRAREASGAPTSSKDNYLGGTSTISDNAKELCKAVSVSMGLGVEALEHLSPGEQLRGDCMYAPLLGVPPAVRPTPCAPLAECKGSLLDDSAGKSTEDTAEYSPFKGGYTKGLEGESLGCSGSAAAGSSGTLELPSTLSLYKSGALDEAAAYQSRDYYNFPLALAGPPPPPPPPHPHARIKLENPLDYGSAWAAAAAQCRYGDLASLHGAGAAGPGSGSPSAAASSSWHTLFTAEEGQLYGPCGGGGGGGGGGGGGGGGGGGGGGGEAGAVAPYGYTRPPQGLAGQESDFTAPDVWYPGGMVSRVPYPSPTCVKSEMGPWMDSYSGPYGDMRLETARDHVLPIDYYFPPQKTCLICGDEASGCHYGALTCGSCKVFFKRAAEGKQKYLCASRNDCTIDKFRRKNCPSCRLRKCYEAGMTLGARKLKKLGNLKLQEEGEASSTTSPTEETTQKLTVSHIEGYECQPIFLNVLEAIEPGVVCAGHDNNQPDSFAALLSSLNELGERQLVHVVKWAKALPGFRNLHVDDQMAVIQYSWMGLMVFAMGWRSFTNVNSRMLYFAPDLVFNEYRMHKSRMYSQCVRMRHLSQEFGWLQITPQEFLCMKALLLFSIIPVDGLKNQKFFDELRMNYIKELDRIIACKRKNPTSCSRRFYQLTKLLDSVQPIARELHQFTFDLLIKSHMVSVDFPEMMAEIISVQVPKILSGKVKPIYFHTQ
Peroxisome proliferator-activated receptor delta (Homo sapiens), sequence (Q03181 whole entry, looked up): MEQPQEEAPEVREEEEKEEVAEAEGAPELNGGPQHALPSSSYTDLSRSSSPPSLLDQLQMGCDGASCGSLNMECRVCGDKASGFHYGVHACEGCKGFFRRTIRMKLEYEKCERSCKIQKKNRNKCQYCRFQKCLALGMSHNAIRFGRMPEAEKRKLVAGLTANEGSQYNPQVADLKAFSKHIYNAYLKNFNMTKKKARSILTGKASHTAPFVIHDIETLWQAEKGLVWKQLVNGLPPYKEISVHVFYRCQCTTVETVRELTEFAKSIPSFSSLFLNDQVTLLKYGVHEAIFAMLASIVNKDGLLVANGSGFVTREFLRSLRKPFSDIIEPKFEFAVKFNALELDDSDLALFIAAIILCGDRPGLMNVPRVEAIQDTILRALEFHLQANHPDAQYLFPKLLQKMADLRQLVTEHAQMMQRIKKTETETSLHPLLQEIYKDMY
DNA repair nuclease/redox regulator APEX1 (Homo sapiens), sequence (P27695 whole entry, looked up): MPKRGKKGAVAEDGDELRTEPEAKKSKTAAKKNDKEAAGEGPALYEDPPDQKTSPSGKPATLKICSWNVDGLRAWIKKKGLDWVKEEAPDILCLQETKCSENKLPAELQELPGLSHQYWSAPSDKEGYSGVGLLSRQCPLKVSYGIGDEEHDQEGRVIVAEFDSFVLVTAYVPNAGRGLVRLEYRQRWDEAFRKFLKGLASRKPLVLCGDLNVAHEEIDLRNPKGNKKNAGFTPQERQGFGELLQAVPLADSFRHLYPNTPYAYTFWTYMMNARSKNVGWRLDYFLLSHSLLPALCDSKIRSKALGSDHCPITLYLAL

**Q.** For CN(C)c1ccc(Cc2ccc(N(C)C)cc2)cc1, which outcome [1] is on record?
**A.** inactive

**Q.** For Cc1ccc(C(=O)O)cc1[N+](=O)[O-], which activation [2] is on record?
**A.** 6.4%

**Q.** What about the outcome [3] of the same compound?
**A.** inactive

**Q.** Which outcome [3] does the source give for Cc1ccc(N)cc1[N+](=O)[O-] here?
**A.** inactive

**Q.** Which outcome [1] does the source give for c1ccc(CSCc2ccccc2)cc1 here?
**A.** inactive

**Q.** Which outcome [4] does the source give for O=C(OCc1ccccc1)c1ccccc1O here?
**A.** inactive

**Q.** And the outcome [1]?
**A.** inactive

**Q.** And the Potency [5]?
**A.** inactive

**Q.** For O=[N+]([O-])c1ccccc1Nc1ccccc1, which outcome [4] is on record?
**A.** inactive

**Q.** Which Potency [6] does the source give for Cc1cc(=O)oc2cc(O)cc(O)c12 here?
**A.** inactive

**Q.** For c1ccc2ncccc2c1, which outcome [4] is on record?
**A.** inactive

**Q.** What about the Potency [5] of the same compound?
**A.** inactive

**Q.** For COc1ccc(C(=O)Nc2ccccc2)cc1[N+](=O)[O-], which Potency [6] is on record?
**A.** inactive

**Q.** For OC1CCCCC1, which outcome [1] is on record?
**A.** inactive

**Q.** And the Potency [5]?
**A.** inactive

**Q.** For CCCCNCC, which outcome [1] is on record?
**A.** inactive

**Q.** What about the Potency [5] of the same compound?
**A.** inactive

**Q.** With O=[N+]([O-])c1cccc(I)c1 as the compound, how does the outcome [4] read?
**A.** inactive

**Q.** What about the outcome [1] of the same compound?
**A.** inactive

**Q.** With CCNC(=S)NCC as the compound, how does the Potency [6] read?
**A.** inactive

**Q.** Which Potency [5] does the source give for Cc1c(N)cccc1Cl here?
**A.** inactive

**Q.** Which results are given for CCCCCCCCC1CO1 (centres undefined)?
**A.** activation [2]: 13.4%; outcome [3]: inactive

**Q.** With CC(C)OCC1CO1 (centres undefined) as the compound, how does the outcome [4] read?
**A.** inactive

**Q.** Which outcome [4] does the source give for CC(=O)OC(C(=O)c1ccccc1)c1ccccc1 (centres undefined) here?
**A.** inactive

**Q.** What about the activation [2] of the same compound?
**A.** -5.55%

**Q.** And the Potency [5]?
**A.** inactive

**Q.** With OCC(CBr)(CBr)CBr as the compound, how does the outcome [4] read?
**A.** inactive

**Q.** Which outcome [4] does the source give for CCCCC(CC)COC(=O)COc1ccc(Cl)cc1Cl (centres undefined) here?
**A.** inactive

**Q.** Which outcome [4] does the source give for Cc1ccc2ccc3cccc4ccc1c2c34 here?
**A.** inactive

**Q.** Which outcome [1] does the source give for Oc1c(Cl)cc(Cl)c(Cl)c1Cl here?
**A.** inactive

**Q.** Which outcome [4] does the source give for C/C(Cl)=C/CCl here?
**A.** inactive

**Q.** What about the activation [2] of the same compound?
**A.** 10.2%

**Q.** And the outcome [3]?
**A.** inactive

**Q.** And the outcome [1]?
**A.** inactive

**Q.** For Oc1ccc2c(c1)OCO2, which Potency [5] is on record?
**A.** inactive

**Q.** Which Potency [5] does the source give for C=Cc1cccc(C)c1 here?
**A.** inactive

**Q.** For CCCCOC(=O)COc1ccc(Cl)cc1Cl, which Potency [5] is on record?
**A.** inactive

**Q.** With CC(=O)OCc1ccc2c(c1)OCO2 as the compound, how does the Potency [5] read?
**A.** inactive

**Q.** What does the source list for CCC(Cl)CC(Cl)C(Cl)C(Cl)C(Cl)C(C)Cl (centres undefined)?
**A.** activation [2]: -4.22%; Potency [5]: inactive

**Q.** For C[Si](C)(C)Cl, which outcome [4] is on record?
**A.** inactive

**Q.** For c1ccc2c(c1)ccc1ccccc12, which outcome [4] is on record?
**A.** inactive

**Q.** What about the activation [2] of the same compound?
**A.** -2.75% and -0.0415%

**Q.** And the outcome [3]?
**A.** inactive

**Q.** What does the source list for C=CCn1c(=S)[nH]c2scc(-c3ccco3)c2c1=O?
**A.** outcome [7]: inactive; Potency [8]: inactive

**Q.** What does the source list for CCN(CC)c1ccc(N)cc1?
**A.** Potency [6]: inactive; Potency [5]: 37.6 µM (active)

**Q.** With Nc1cnn([C@@H]2O[C@H](CO)[C@@H](O)[C@H]2O)c(=O)n1 as the compound, how does the outcome [4] read?
**A.** inactive

**Q.** What about the Potency [5] of the same compound?
**A.** 75 µM (active)

**Q.** For O=C1OC(=O)c2ccccc21, which outcome [1] is on record?
**A.** inactive

**Q.** Which Potency [5] does the source give for CC(=O)Nc1cccc(C)c1 here?
**A.** inactive

**Q.** With C=CC(C)(O)CCCC(C)CCCC(C)CCCC(C)C (centres undefined) as the compound, how does the Potency [6] read?
**A.** inactive

**Q.** What about the outcome [1] of the same compound?
**A.** inactive

**Q.** For CC(/C=C/C=C(C)/C=C/C(=O)O)=C\C=C\C=C(C)\C=C\C=C(C)\C=C\C(=O)O, which outcome [4] is on record?
**A.** inactive

**Q.** With Cc1ccccc1OCC1CO1 (centres undefined) as the compound, how does the Potency [5] read?
**A.** inactive

**Q.** Which results are given for c1cc2c3c(c1)ccc1cccc(c13)C2?
**A.** Potency [6]: inactive; outcome [1]: inactive; Potency [5]: inactive

**Q.** For Oc1cc2c(cc1O)[C@H]1c3ccc(O)c(O)c3OC[C@@]1(O)C2, which Potency [6] is on record?
**A.** inactive

**Q.** What does the source list for Cc1c(C(=O)O)c(O)cc2c1C(=O)c1c(O)c([C@H]3O[C@H](CO)[C@@H](O)[C@H](O)[C@H]3O)c(O)c(O)c1C2=O?
**A.** Potency [6]: inactive; activity, negative = inhibition ([9]; parasite line A): 5.98%; activity, negative = inhibition ([9]; parasite line B): 13.4%; Potency (AS120): inactive; Potency (CP203): inactive; Potency (DFO2036): inactive; Potency (W2): inactive

**Q.** For Nc1ccc(N)c(Cl)c1, which Potency [6] is on record?
**A.** inactive

Source: PubChem BioAssay (NCATS)
